The panel holds about 83,000 compounds, 20% with a hit somewhere; the sample as a whole holds those more often.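 Compound tested at a single concentration for 48 hours in 96-well plates; a percent growth value below 10 was scored as active.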 A number with no mark means an inactive call. Activity calls are given as the source filed them.
These compounds were tested on HL-60(TB) leukemia (assay: NCI-60 one-dose screen, 48 h (100 = growth as untreated, 0 = no growth, -100 = all killed)). Details: 10 µM unless noted.
For `O=C1/C(=C/c2ccccc2F)CN(C(=O)C(Cl)Cl)C/C1=C\c1ccccc1F`, the growth was -30.7% (active).
With `CN(C)CC1=NC2SC=C(c3ccccc3)C2C(=O)N1CC#N` (stereo not given) the growth was 86.1%.
In the case of `N=c1ccccn1CCO`, the growth was 120%.
Work on `O=C1Nc2ccc(F)cc2/C1=N/c1nnc(Sc2ccccc2)s1` yielded a growth of 49.6%.
`CC(C)OCCCNCC(=O)Nc1ccc(S(=O)(=O)c2ccc(NC(=O)CNCCCOC(C)C)cc2)cc1` was tested, and the growth was 82.1%.
For `CN(C)CCNc1nc2ccccc2c2c1c1c(n2Cc2ccccc2)-c2ccccc2C1=O`, the growth was -85% (active).
Work on `CCOC(=O)C1=C(C)NC(=O)NC1c1cccs1` (stereo not given) yielded a growth of 60.5%.
`N#Cc1c(-c2cccc([N+](=O)[O-])c2)cc(-c2ccc(Nc3nc(Nc4ccc(F)cc4)nc(Nc4ccc(F)cc4)n3)cc2)nc1N` gave a growth of 28.1%.
`OCCn1cc(-c2nc(-c3c[nH]c4ncccc34)cs2)c2cc(F)ccc21` showed a growth of 60.3%.
In the case of `COc1ccc(C)c2sc(N(Cc3cccnc3)C(=O)c3ccc(C#N)cc3)nc12`, the growth was -6.46% (active).
Compound `CCCCNNC(=O)c1ccc(Br)cc1` has a growth of 18.3%.
`COc1ccc(-c2ccc(O)c(C(=O)/C=C/c3cc(OC)c(OC)c(OC)c3)c2)cc1` showed a growth of 54.5%.
Work on `c1ccc(-c2oc(-c3ccccc3)c3ccccc23)cc1` yielded a growth of 109%.
`COc1ccc(-n2ncc3c4nc(OC)c(S(=O)(=O)c5ccccc5)cc4ccc32)cc1` showed a growth of 107%.
With `O=[N+]([O-])c1ccc(-c2cc3c(Nc4ccc(Cl)c(C(F)(F)F)c4)ncnc3s2)cc1` the growth was -41.3% (active).
Work on `CNC(=O)c1cc(Oc2ccc3nc(Nc4cc(Cl)cc(Cl)c4)ccc3c2)ccn1` yielded a growth of 47.6%.
`Cn1c(=O)c2[nH]c(Cc3ccc4c(c3)OCO4)nc2n(C)c1=O` was tested, and the growth was 104%.
In the case of `Cc1cc(Cl)nc(N2CCN(CCNc3ccnc4cc(Cl)ccc34)CC2)n1`, the growth was 27.8%.
Compound `O=C(CSc1oc(-c2ccccc2)nc1S(=O)(=O)c1ccccc1)Nc1ccc(F)cc1` has a growth of 63.5%.
Compound `CC(=O)Oc1cc2ccccc2cc1C(C)C` has a growth of 103%.
Compound `NC(N)=N/N=C/c1cccc(Br)c1` has a growth of 95.3%.
With `Cc1cccc2c1S/C(=C/c1ccc([N+](=O)[O-])cc1)C2=O` the growth was 101%.
`C=C1c2c(C)nn(-c3ccc(N)cc3)c2N(C)C23CC1C1(C)c4c(C)nn(-c5ccc(N)cc5)c4N(C)C(C)(CC12)C3` (stereo not given) was tested, and the growth was 55.7%.
With `CC(=O)O[C@@]12CO[C@@H]1C[C@H](O)[C@@]1(C)C(=O)[C@H](O)C3=C(C)[C@@H](OC(=O)[C@H](O)[C@@H](NC(=O)OC(C)(C)C)c4ccccc4)C[C@@](O)([C@@H](OC(=O)c4ccccc4)C12)C3(C)C` (stereo not given in full) the growth was -12.9% (active).
In the case of `CCOC(=O)c1ccc(Nc2ncnc3ccc(NC(=O)c4ccccc4)cc23)cc1`, the growth was 69.9%.
For `COc1ccc(-c2cc(/C=C/C(=O)c3cc(OC)c(OC)c(OC)c3)[nH]n2)cc1OC`, the growth was -22.9% (active).
With `Cc1cc2c(cc1C)[n+](Cc1ccc3ccccc3n1)cn2Cc1ccc2ccccc2n1` the growth was -49.8% (active).
For `COc1ccc(C2CC(=O)c3c(O)cc(OC4OC(COC5OC(C)C(O)C(O)C5O)C(O)C(O)C4O)cc3O2)cc1O` (stereo not given), the growth was 131%.
With `Cc1cccc(/C=N/n2c(-c3ccc(Cl)cc3)nc3c(Br)cc(Br)cc3c2=O)c1` the growth was 70.8%.
With `CCCCCCNC(=O)c1cc(NCc2cc(O)ccc2O)ccc1O` the growth was -6.21% (active).
`CC(C)(C)CC(C)(C)c1ccc(O)c(Cc2ccc(Cl)cc2Cl)c1` was tested, and the growth was -61.6% (active).
In the case of `Nc1c(C(=O)Nc2ccccc2)sc2nc3c(cc12)CN(Cc1ccccc1)CC3`, the growth was 83%.
With `COc1ccc2[nH]c(=O)c3c4ccccc4cn3c2c1` the growth was -28.4% (active).
`COc1ccc(Cn2c(Br)c3c(c2Br)-c2nc(N)sc2CC3)cc1` was tested, and the growth was -16% (active).
With `CCOC(=O)/C(C#N)=C\c1c[nH]c2ccccc12` the growth was 104%.
In the case of `Cc1ccc(Cn2c(-c3nonc3N)nc3ccccc32)cc1`, the growth was 71.8%.
For `COc1cc2c(cc1O)C(=O)CCCC2`, the growth was 90.3%.
`COc1cc(-c2cc(/C=C/C(=O)c3ccc4c(c3)OCO4)[nH]n2)cc(OC)c1OC` showed a growth of 91.3%.
`O=C1c2cc(Br)ccc2Oc2cc([N+](=O)[O-])ccc2N1c1ccc(I)cc1F` gave a growth of 81.2%.
`CC(=O)Nc1ccc2c(c1)Cc1c(F)c(F)c(F)c(F)c1-2` gave a growth of 65.5%.
